According to PubChem BioAssay AID1159580 (chemical genetic matrix, 2015):
In all, about 5,500 compounds went through this assay and about 2,000 (36%) were called active. Inconclusive results (about 18%) are left out. No stated cut-off is given here; in the data, active means normalized growth mostly below about 0.91 (no sharp cut-off); inconclusive means no clear call, values can overlap the other calls; inactive means mostly above about 0.92. The list shows a part of the results.

Test: chemical genetic growth profiling, strain panel (AID 1159580);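 further: tested at 20 µM; growth read once vehicle control cultures reached saturation at 30 °C; 1 = growth at the plate median or of vehicle wells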
Details: S. cerevisiae deletion strains, growth OD
[1] = locus YAL040C, strain CLN3, stronger effect = lower value
[2] = locus YCL061C, strain MRC1 (second series), stronger effect = lower value
[3] = locus YDR363W, strain ESC2, stronger effect = lower value
[4] = locus YER002W, strain NOP16, stronger effect = lower value
[5] = locus YGR078C, strain PAC10, stronger effect = lower value
[6] = locus YMR263W, strain SAP30, stronger effect = lower value
[7] = locus YMR307W, strain GAS1, stronger effect = lower value
[8] = locus YNL153C, strain GIM3, stronger effect = lower value
[9] = locus YNL175C, strain NOP13, stronger effect = lower value
[10] = locus YNL197C, strain WHI3, stronger effect = lower value
[11] = locus YNL224C, strain SQS1, stronger effect = lower value
[12] = locus YOR083W, strain WHI5 (second series), stronger effect = lower value

Measured: normalized growth

CN1C2CCC1CC(OC(c1ccccc1)c1ccc(Cl)cc1)C2 (stereo unspecified)
active: locus YGR229C, strain SMI1, stronger effect = lower value 0.844
inactive: [1] 1.01 | [2] 1 | locus YDR150W, strain NUM1, stronger effect = lower value 0.997 | [3] 0.958 | [4] 1.04 | [5] 1.02 | [6] 0.997 | [7] 0.994 | [8] 0.987 | [9] 1.04 | [10] 1.03 | [11] 1.05 | [12] 1.01 | locus YPL241C, strain CIN2, stronger effect = lower value 0.993

CN1C2CCC1CC(OC(=O)c1c[nH]c3ccccc13)C2 (stereo unspecified)
inactive: [1] 0.995 | [2] 1 | [3] 1.01 | [4] 0.994 | [5] 1.02 | locus YJR075W, strain HOC1, stronger effect = lower value 1 | [6] 1 | [7] 1.01 | locus YNL128W, strain TEP1, stronger effect = lower value 0.995 | [8] 1.01 | [9] 1 | [10] 1.02 | [11] 0.985 | locus YNL322C, strain KRE1, stronger effect = lower value 1.03 | [12] 1.01 | locus YPL055C, strain LGE1, stronger effect = lower value 1.02
